The values that follow come from PubChem BioAssay (EPA / NIEHS).

Structures are written as SMILES. Active and inactive are the calls of the source. Rule for the calls: active = hit-call score of the fitted dose curve at least 0.9, where 1 is the maximum; inactive = score below 0.9.

What all share (conditions): mRNA level, 48 h; actives raise or lower the signal
Read-out in experiment [1]: Glutathione S-Transferase (GSTA2), GSTA2 (gene 2939)
Briefly: LTEA_HepaRG_GSTA2: Life Technologies and Expression Analysis (LTEA) Assay for Glutathione S-Transferase (GSTA2) using HepaRG (AID 2283497). The method, boiled down:
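Differentiated human HepaRG cells were exposed in duplicate for 48 h in serum-free induction medium, 8 points from 100 uM top in half-log steps, 0.5% DMSO. GSTA2 mRNA was measured by TaqMan qRT-PCR, normalized to ACTB, GAPDH and POLR2A; bidirectional fit versus DMSO.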

Read-out in experiment [2]: Glutamate-cysteine ligase catalytic (GCLC), GCLC (gene 2729)
Briefly: LTEA_HepaRG_GCLC: Life Technologies and Expression Analysis (LTEA) Assay for Glutamate-cysteine ligase catalytic (GCLC) using HepaRG (AID 2283498). A digest of the protocol:
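Differentiated HepaRG cells exposed 48 h in serum-free induction medium, eight-point half-log series topping at 100 uM in 0.5% DMSO, duplicates. GCLC mRNA by qRT-PCR normalized to ACTB, GAPDH and POLR2A, fitted bidirectionally versus DMSO.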

Read-out in experiment [3]: growth arrest and DNA damage 45 (GADD45G), GADD45G (gene 10912)
Put plainly: LTEA_HepaRG_GADD45G: Life Technologies and Expression Analysis (LTEA) Assay for growth arrest and DNA damage 45 (GADD45G) using HepaRG (AID 2283499). A digest of the protocol:
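Differentiated human HepaRG cells, 48 h post-plating, exposed 48 h in serum-free induction medium to 8 half-log concentrations (top 100 uM, 0.5% DMSO) in duplicate. GADD45G mRNA measured by Fluidigm TaqMan qRT-PCR, normalized to ACTB, GAPDH, POLR2A; bidirectional fit versus DMSO.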

Read-out in experiment [4]: Glutamate-cysteine ligase regulatory (GCLM), GCLM (gene 2730)
Put plainly: LTEA_HepaRG_GCLM: Life Technologies and Expression Analysis (LTEA) Assay for Glutamate-cysteine ligase regulatory (GCLM) using HepaRG (AID 2283500). The method, boiled down: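 Differentiated HepaRG cells exposed 48 h in serum-free induction medium to eight half-log concentrations up to 100 uM (0.5% DMSO). GCLM mRNA by TaqMan qRT-PCR, normalized to ACTB, GAPDH and POLR2A; bidirectional fit versus DMSO.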

Read-out in experiment [5]: Glutathione S-transferase M3 (GSTM3), GSTM3 (gene 2947)
Briefly: LTEA_HepaRG_GSTM3: Life Technologies and Expression Analysis (LTEA) Assay for Glutathione S-transferase M3 (GSTM3) using HepaRG (AID 2283501). A digest of the protocol: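 Differentiated human HepaRG cells were exposed in duplicate for 48 h in serum-free induction medium, 8 points from 100 uM top in half-log steps, 0.5% DMSO. GSTM3 mRNA was measured by TaqMan qRT-PCR, normalized to ACTB, GAPDH and POLR2A; bidirectional fit versus DMSO.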

Read-out in experiment [6]: Heat shock 70 kDa protein 1 (HSPA1A), gene 3303
Put plainly: LTEA_HepaRG_HSPA1A: Life Technologies and Expression Analysis (LTEA) Assay for Heat shock 70 kDa protein 1 (HSPA1A) using HepaRG (AID 2283502). The method, boiled down:
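Human HepaRG cells in serum-free induction medium were exposed in duplicate for 48 h to 8 half-log concentrations, highest 100 uM, in 0.5% DMSO. HSPA1A mRNA read by TaqMan qRT-PCR, normalized to ACTB, GAPDH, POLR2A, fitted bidirectionally against DMSO.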

Read-out in experiment [7]: 3-Hydroxy-3-Methylglutaryl-CoA Synthase 2 (HMGCS2), HMGCS2 (gene 3158)
Briefly: LTEA_HepaRG_HMGCS2: Life Technologies and Expression Analysis (LTEA) Assay for 3-Hydroxy-3-Methylglutaryl-CoA Synthase 2 (HMGCS2) using HepaRG (AID 2283504). A digest of the protocol:
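Human HepaRG cells in serum-free induction medium were exposed in duplicate for 48 h to 8-point half-log series from 100 uM top in 0.5% DMSO. HMGCS2 mRNA measured by TaqMan qRT-PCR, normalised to ACTB, GAPDH, POLR2A; bidirectional fit versus DMSO.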

Read-out in another experiment: HGF (gene 3082)
Put plainly: LTEA_HepaRG_HGF: Life Technologies and Expression Analysis (LTEA) Assay for Hepatocyte Growth Facto (HGF) using HepaRG (AID 2283505). A digest of the protocol:
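Differentiated HepaRG cells in serum-free induction medium exposed 48 h in duplicate, 8 half-log concentrations from 100 uM in 0.5% DMSO. HGF mRNA by qRT-PCR, normalised to ACTB, GAPDH, POLR2A; bidirectional fitting.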

Read-out in experiment [8]: Insulin Like Growth Factor 1 (IGF1), IGF1 (gene 3479)
Put plainly: LTEA_HepaRG_IGF1: Life Technologies and Expression Analysis (LTEA) Assay for Insulin Like Growth Factor 1 (IGF1) using HepaRG (AID 2283506). The method, boiled down: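 Differentiated HepaRG cells in serum-free induction medium, exposed 48 h in duplicate to 8 half-log concentrations up to 100 uM in 0.5% DMSO. IGF1 mRNA by Fluidigm qRT-PCR, normalised to ACTB, GAPDH and POLR2A.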

Read-out in experiment [9]: Intercellular Adhesion Molecule 1 (ICAM1), ICAM1 (gene 3383)
Put plainly: LTEA_HepaRG_ICAM1: Life Technologies and Expression Analysis (LTEA) Assay for Intercellular Adhesion Molecule 1 (ICAM1) using HepaRG (AID 2283507). A digest of the protocol:
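Differentiated human HepaRG cells in serum-free induction medium exposed 48 h in duplicate to 8 half-log concentrations (top 100 uM, 0.5% DMSO). ICAM1 mRNA quantified by TaqMan qRT-PCR, normalized to ACTB, GAPDH and POLR2A; bidirectional fitting versus DMSO.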

Read-out in experiment [10]: Insulin-like growth factor-binding protein 1 (IGFBP1), IGFBP1 (gene 3484)
Put plainly: LTEA_HepaRG_IGFBP1: Life Technologies and Expression Analysis (LTEA) Assay for Insulin-like growth factor-binding protein 1 (IGFBP1) using HepaRG (AID 2283508). The method, boiled down: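 HepaRG cells, plated 48 h then switched to serum-free induction medium, exposed in duplicate for 48 h to 8-point half-log series from 100 uM in 0.5% DMSO. mRNA measured by qRT-PCR, normalized to ACTB/GAPDH/POLR2A; bidirectional fit versus DMSO.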

Read-out in experiment [11]: Interleukin 6 (IL6), IL6 (gene 3569)
Put plainly: LTEA_HepaRG_IL6: Life Technologies and Expression Analysis (LTEA) Assay for Interleukin 6 (IL6) using HepaRG (AID 2283509). A digest of the protocol: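 HepaRG cells exposed in duplicate for 48 h to eight half-log concentrations, top 100 uM, in 0.5% DMSO serum-free induction medium. mRNA measured by qRT-PCR, normalized to ACTB, GAPDH and POLR2A. Bidirectional fit versus DMSO.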

Read-out in experiment [12]: Interleukin 6 Receptor (IL6R), IL6R (gene 3570)
Briefly: LTEA_HepaRG_IL6R: Life Technologies and Expression Analysis (LTEA) Assay for Interleukin 6 Receptor (IL6R) using HepaRG (AID 2283510). The method, boiled down: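 Differentiated HepaRG cells, plated 48 h, then exposed in duplicate for 48 h in serum-free induction medium to 8 half-log concentrations (top 100 uM, 0.5% DMSO). IL6R mRNA measured by TaqMan qRT-PCR, normalized to ACTB/GAPDH/POLR2A; bidirectional fit vs DMSO.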

Read-out in experiment [13]: Potassium channel subfamily K member 1 (KCNK1), KCNK1 (gene 3775)
Put plainly: LTEA_HepaRG_KCNK1: Life Technologies and Expression Analysis (LTEA) Assay for Potassium channel subfamily K member 1 (KCNK1) using HepaRG (AID 2283511). The method, boiled down:
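Differentiated HepaRG cells, 48 h exposure in serum-free induction medium with 0.5% DMSO; 8 concentrations, half-log from 100 uM, duplicate. KCNK1 mRNA by qRT-PCR, normalized to ACTB, GAPDH, POLR2A; bidirectional fit vs DMSO.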

Read-out in experiment [14]: Keratin 19 (KRT19), KRT19 (gene 3880)
Put plainly: LTEA_HepaRG_KRT19: Life Technologies and Expression Analysis (LTEA) Assay for Keratin 19 (KRT19) using HepaRG (AID 2283512). A digest of the protocol:
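Differentiated HepaRG cells in serum-free induction medium, exposed 48 h in duplicate to 8 half-log concentrations up to 100 uM in 0.5% DMSO. KRT19 mRNA by qRT-PCR, normalized to ACTB, GAPDH, POLR2A; bidirectional fit vs DMSO.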

Read-out in experiment [15]: JUN Transcription Factor, JUN (gene 3725)
Briefly: LTEA_HepaRG_JUN: Life Technologies and Expression Analysis (LTEA) Assay for JUN Transcription Factor using HepaRG (AID 2283513). The method, boiled down: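 HepaRG cells, 48 h post-plating, exposed 48 h in serum-free induction medium to 8-point half-log series (top 100 uM, 0.5% DMSO), duplicate; mRNA by qRT-PCR (TaqMan, Fluidigm), normalized to ACTB/GAPDH/POLR2A; bidirectional fit vs DMSO.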

Read-out in experiment [16]: Lipase C (LIPC), LIPC (gene 3990)
Briefly: LTEA_HepaRG_LIPC: Life Technologies and Expression Analysis (LTEA) Assay for Lipase C (LIPC) using HepaRG (AID 2283514). A digest of the protocol: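 HepaRG cells, 48 h after plating, treated in duplicate for 48 h in serum-free induction medium over 8 half-log concentrations from 100 uM, 0.5% DMSO. LIPC mRNA by TaqMan qRT-PCR normalized to ACTB/GAPDH/POLR2A; bidirectional fit versus DMSO.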

Read-out in experiment [17]: Lipoprotein lipase (LPL), LPL (gene 4023)
Briefly: LTEA_HepaRG_LPL: Life Technologies and Expression Analysis (LTEA) Assay for Lipoprotein lipase (LPL) using HepaRG (AID 2283515). A digest of the protocol:
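Differentiated HepaRG cells, plated 48 h, then exposed 48 h in serum-free induction medium to 8 concentrations (top 100 uM, half-log steps) in 0.5% DMSO, duplicate. LPL mRNA measured by qRT-PCR, normalized to ACTB, GAPDH and POLR2A.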

Read-out in experiment [18]: MicroRNA 122 (MIR122), gene 406906
Briefly: LTEA_HepaRG_MIR122: Life Technologies and Expression Analysis (LTEA) Assay for MicroRNA 122 (MIR122) using HepaRG (AID 2283516). Note: the transcript read is the microRNA miR-122. The method, boiled down:
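Differentiated human HepaRG cells in serum-free induction medium exposed 48 h to 8 half-log concentrations from 100 uM in 0.5% DMSO, duplicate. MIR122 quantified by Fluidigm TaqMan qRT-PCR, normalised to ACTB, GAPDH, POLR2A; fold change fitted bidirectionally versus DMSO.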

Read-out in experiment [19]: Hypoxia-inducible factor 1-alpha (Homo sapiens) (UniProt Q16665)
Put plainly: LTEA_HepaRG_HIF1A: Life Technologies and Expression Analysis (LTEA) Assay for Hypoxia-inducible factor 1 (HIF1A) Trancription factor using HepaRG (AID 2283503). The method, boiled down:
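Differentiated HepaRG cells in serum-free induction medium exposed 48 h, in duplicate, to 8-point half-log series from 100 uM in 0.5% DMSO. HIF1A mRNA measured by TaqMan qRT-PCR, normalized to ACTB/GAPDH/POLR2A, fitted bidirectionally versus DMSO.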

The term AC50 denotes the concentration at which the activity in the assay is half-maximal.

Chain of Hypoxia-inducible factor 1-alpha (Homo sapiens) (Q16665 whole entry, looked up): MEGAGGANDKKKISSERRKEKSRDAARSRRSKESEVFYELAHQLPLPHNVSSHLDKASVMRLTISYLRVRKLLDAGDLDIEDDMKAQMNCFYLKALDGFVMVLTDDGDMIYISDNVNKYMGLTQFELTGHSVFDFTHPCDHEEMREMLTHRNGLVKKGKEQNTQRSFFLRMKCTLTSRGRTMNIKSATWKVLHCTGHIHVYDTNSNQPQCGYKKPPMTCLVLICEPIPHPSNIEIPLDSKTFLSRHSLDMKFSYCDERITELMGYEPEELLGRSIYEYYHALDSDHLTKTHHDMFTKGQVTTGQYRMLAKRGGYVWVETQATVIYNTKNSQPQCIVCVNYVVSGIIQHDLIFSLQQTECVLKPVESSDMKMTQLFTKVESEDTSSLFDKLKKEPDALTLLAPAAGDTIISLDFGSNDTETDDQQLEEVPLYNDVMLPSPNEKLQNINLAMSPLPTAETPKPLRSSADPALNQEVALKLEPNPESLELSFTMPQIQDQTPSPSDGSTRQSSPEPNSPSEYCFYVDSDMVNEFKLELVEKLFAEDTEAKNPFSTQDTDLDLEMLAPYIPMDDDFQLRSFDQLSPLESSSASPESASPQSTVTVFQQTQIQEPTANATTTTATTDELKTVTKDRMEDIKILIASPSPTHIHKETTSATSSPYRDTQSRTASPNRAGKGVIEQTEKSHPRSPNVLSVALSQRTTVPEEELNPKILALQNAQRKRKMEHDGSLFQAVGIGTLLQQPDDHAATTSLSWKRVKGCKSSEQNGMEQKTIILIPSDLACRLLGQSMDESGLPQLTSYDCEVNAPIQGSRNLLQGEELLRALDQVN

`Nc1nc(N)c2nc(CNc3ccc(C(=O)N[C@@H](CCC(=O)O)C(=O)O)cc3)cnc2n1`: the AC50 in experiment [1] is 120 nM (active); in experiment [10] it was 93.7 nM (active). Moreover, the result in [2], in [3], in [4], in experiment [5], in experiment [6] and in experiment [7] was inactive. For the same compound, the outcome (with HGF (gene 3082); in experiment [8]; in experiment [9]; in [11]; in experiment [12]; in experiment [13]) was inactive. Moreover, the compound was classed as inactive in experiment [14], in experiment [15], in experiment [16], in experiment [17] and in [18].

On to `Cc1nc(-c2ccc3c(c2)CCN(CCC2CCC(NC(=O)/C=C/c4ccc(F)cc4)CC2)CC3)no1` (stereo unspecified), for which the result in [1], in experiment [2], in experiment [4], in [5], in experiment [6] and in experiment [19] was inactive. Further, the compound was classed as inactive (in experiment [7]; with HGF (gene 3082); in experiment [8]; in experiment [9]; in experiment [10]; in experiment [11]). For the same compound, the compound was classed as inactive in experiment [12], in experiment [13], in [14], in [15], in experiment [16] and in experiment [17].

Turning to `CCCCCCC(=O)OCC`, the call in [1], in experiment [2], in [3], in [4], in experiment [5] and in [6] was inactive. In addition, the outcome (in [19]; in experiment [7]; with HGF (gene 3082); in experiment [8]; in experiment [10]; in experiment [11]) was inactive. Besides, the call in experiment [12], in [13], in experiment [14], in [15], in [16] and in experiment [17] was inactive. The result in experiment [18] was inactive.
